The campaign covered roughly 310,000 compounds. About 14,000 (4.5%) showed an effect of 50% or more. Effects have a minus sign here. The sample holds strong results, similar compounds and a random draw of the others, so the mix is not that of the screen.
molecular target: human ether-à-go-go-related gene (hERG) potassium channel (human, UniProt Q12809); assay: primary screen, population patch clamp on CHO cells stably expressing hERG; higher = less effect of the substance
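Further: peak tail current of the secondary pulse compared with the same well before compound.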

Chain of human ether-à-go-go-related gene (hERG) potassium channel (Q12809 whole entry, looked up): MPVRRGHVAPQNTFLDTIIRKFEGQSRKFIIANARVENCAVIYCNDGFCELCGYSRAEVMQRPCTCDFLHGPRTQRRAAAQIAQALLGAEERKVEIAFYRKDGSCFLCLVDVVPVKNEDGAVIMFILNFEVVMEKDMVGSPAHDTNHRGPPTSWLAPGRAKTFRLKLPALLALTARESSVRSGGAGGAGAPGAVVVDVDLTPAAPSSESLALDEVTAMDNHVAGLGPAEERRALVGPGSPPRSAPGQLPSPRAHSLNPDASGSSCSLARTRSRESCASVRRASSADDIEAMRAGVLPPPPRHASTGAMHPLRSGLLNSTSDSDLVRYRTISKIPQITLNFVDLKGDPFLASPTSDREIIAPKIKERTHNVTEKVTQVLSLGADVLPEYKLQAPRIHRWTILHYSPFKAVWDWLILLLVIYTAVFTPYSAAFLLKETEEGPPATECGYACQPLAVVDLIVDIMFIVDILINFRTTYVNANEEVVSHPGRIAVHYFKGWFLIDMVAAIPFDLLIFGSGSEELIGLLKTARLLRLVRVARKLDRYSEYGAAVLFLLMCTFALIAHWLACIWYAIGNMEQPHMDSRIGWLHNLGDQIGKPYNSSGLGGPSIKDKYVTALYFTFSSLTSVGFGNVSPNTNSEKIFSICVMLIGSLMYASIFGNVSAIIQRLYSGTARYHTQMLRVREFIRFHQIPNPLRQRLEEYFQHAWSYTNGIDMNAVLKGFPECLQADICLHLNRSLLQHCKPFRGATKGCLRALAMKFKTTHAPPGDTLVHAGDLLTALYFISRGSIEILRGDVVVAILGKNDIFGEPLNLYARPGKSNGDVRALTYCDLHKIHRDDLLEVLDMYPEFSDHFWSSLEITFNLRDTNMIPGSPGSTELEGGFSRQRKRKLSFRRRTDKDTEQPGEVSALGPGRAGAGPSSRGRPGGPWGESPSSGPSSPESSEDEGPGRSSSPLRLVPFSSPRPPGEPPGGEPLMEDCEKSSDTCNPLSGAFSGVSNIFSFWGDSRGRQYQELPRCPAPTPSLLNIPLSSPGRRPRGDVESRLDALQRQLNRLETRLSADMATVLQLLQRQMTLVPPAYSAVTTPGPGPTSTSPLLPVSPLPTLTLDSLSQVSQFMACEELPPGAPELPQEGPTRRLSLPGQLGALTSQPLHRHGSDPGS

Row | Compound | hERG current change (%, negative = inhibition) at 10uM [%]
1 | CC1CCN(Cc2nnc(-c3cccc(Br)c3)o2)CC1 | -0.585
2 | COc1ccc(CC2(CO)CCN(Cc3cccc(OC)c3OC)CC2)cc1 | -60.5
3 | C=CCNc1ncnc2c1[nH]c1ccc(Cl)cc12 | -7.82
4 | CCCOc1cccc(-c2cc(C(=O)N/N=C/c3ccccn3)c3ccccc3n2)c1 | 0.224
5 | CC(C)N1CC(O)=C(c2ccccc2)C1=N | -0.355
6 | Cc1ccc(-c2cc(C(F)F)n3ncc(C(=O)N4CCCc5ccccc54)c3n2)cc1 | 3.94
7 | NC(=O)N/N=C/c1cn(-c2ccccc2)nc1-c1cccnc1 | 4.92
8 | CCCCCCNC(=O)c1c(O)c2ccccc2[nH]c1=O | 19.9
9 | CCCCCCCN1C2=NCCN2c2ccccc21.Cl | -79.6
10 | O=P(O)(CCc1ccccn1)CN1CCOCC1 | 6.28
11 | COc1ccc(/C=C(/NC(=O)c2ccccc2)C(=O)N2CCCC2)cc1 | 2.89
12 | Cc1ccc(S(=O)(=O)N2CCN(CC(=O)N/N=C/c3ccco3)CC2)cc1 | -33
13 | CC(C)C[C@H](NC(=O)c1nc[nH]c1C(=O)NCc1ccc(CNC(=O)OC(C)(C)C)cc1)C(=O)OCc1ccccc1 | 2.91
14 | CCC(=O)NC(NC(=S)Nc1ccccc1Br)C(Cl)(Cl)Cl (stereo not shown) | 18.2
15 | COc1ccc(C(CCN2CCCC2)c2c(O)cc(OC)cc2OC)cc1 (stereo not shown) | -61.2
16 | Cc1nn(Cc2c(F)c(F)c(F)c(F)c2F)c(C)c1NC(=O)c1cccc(COc2ccccc2Cl)c1 | -3.4
17 | OCC1CCN(Cc2cn(Cc3ccccc3)nc2-c2cc3ccccc3o2)CC1 | -67
18 | O=C1c2ccccc2NC(c2ccc(O)cc2)N1Cc1ccco1 (stereo not shown) | -24.3
19 | COc1cc(C2(c3ccc(O)c(OC)c3)C(=O)N(C)c3ccc(Br)cc32)ccc1O | -52.6
20 | CC(C)Oc1c(Cl)cc(CNC(C)(C)CO)cc1Cl | 0.775
21 | CCOc1ccc(C2CC(c3cccc(OC)c3)Nc3nc(N)nn32)cc1 (stereo not shown) | -26
22 | COc1ccc(/C=N/Nc2nncc3ccccc23)c(OC)c1 | 10.7
23 | COC(=O)Cc1ccc(NC(=S)NCc2ccccc2)cc1 | 0.941
24 | N#Cc1cc2c(nc1SCC(=O)O)CCCCC2 | 3.05
25 | COc1cc(C(=O)NC2CCN(Cc3ccccc3)CC2)cc(Cl)c1OC | -44.3
26 | COc1ccc(N2CCN(c3ccnc4cc(Cl)ccc34)CC2)cc1 | -36.5
27 | Nc1nc(Sc2c([N+](=O)[O-])cc(C(F)(F)F)cc2[N+](=O)[O-])n[nH]1 | 3.04
28 | CC(=O)N1CCC2(CC1)CC(=O)c1cc(Cl)ccc1O2 | -55.2
